Test results: PubChem BioAssay AID463212 (Sanford-Burnham Center for Chemical Genomics, 2010)
About 4,400 (1.3%) of roughly 330,000 compounds were called active. The list comes from a sample in which actives are over-represented; it also holds similar structures and randomly drawn compounds. A number with no mark means an inactive call.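 How the source made its calls: active means growth inhibition of the mutant yeast at or above 50%; inactive means the rest.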

experiment: growth inhibitors of tim23-1 mutant yeast, primary screen, luminescence, uHTS (AID 463212);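 further: temperature-sensitive mutant grown at 25 °C; plate controls were DMSO-treated mutant yeast for no effect and medium wells lacking yeast for full effect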; conditions: S. cerevisiae tim23-1 growth, BacTiter-Glo luminescence, 24 h; at 20 µM; stronger effect = higher value

Structure (SMILES) | inhibition
O=C(c1ccncc1)N1CCN(S(=O)(=O)c2cccc([N+](=O)[O-])c2)CC1 | 3.41%
CCCc1c(C(=O)O)cnn1-c1ccc(Cl)cc1 | 13.8%
Cc1ccc(NC(=O)C(=O)NCc2ccc(/C=N/NC(=O)c3c(C)nc4cc(C)ccn34)o2)cc1 | 13.6%
COc1ccc(S(=O)(=O)N2CCOCC2)cc1NC(=O)Cc1c(F)cccc1Cl | 5.42%
COc1cccc(CNc2ncc(-c3ccccc3)n2C)c1 | -8.62%
CCCCNC(=O)CCn1nc(-c2ccc(Cl)cc2)ccc1=O | 18%
Cc1cccc(-c2nc3ccc(C(=O)NCCN4CCN(C)CC4)cc3nc2-c2cccc(C)c2)c1 | 25.1%
NS(=O)(=O)c1ccc(NC(=S)NC(=O)c2cccc(Br)c2)cc1 | 28.3%
Cc1[nH]n(C(N)=S)c(=O)c1N=Nc1ccc(Cl)cc1Cl | 67% (active)
CC(=O)C1=C(O)C(=O)N(c2cccnc2)C1c1ccc([N+](=O)[O-])cc1 (configuration not stated) | 4.69%
CC(C)(COC(=O)Nc1ccccc1)COC(=O)Nc1ccccc1 | 29.8%
O=C(Nc1nnc(C2CC2)s1)C1=NN(C2CCS(=O)(=O)C2)C(=O)CC1 (configuration not stated) | 9.54%
C=CCNC(=S)N1CCc2[nH]c3ccccc3c2C1 | -8.13%
CCCNc1ncnc2sc(C)c(C)c12 | 58.6% (active)
CCN1/C(=C\c2ccc3ccccc3[n+]2CC)Sc2cc(C)ccc21 | 51.5% (active)
CCSc1ncnc2c(C#N)c3n(c12)CCCCC3 | 32.7%
N/C(=N\OC(=O)CC1CCCCC1)c1ccccc1 | 56.4% (active)
O=C(COC(=O)C1CCCCC1)Nc1ccc([N+](=O)[O-])cc1 | 2.5%
CC(=NCc1ccco1)C1=C(O)c2ccccc2C1=O | 50.3% (active)
O=c1c(-c2ccc3c(c2)OCCO3)c(C(F)(F)F)oc2cc(O)cc(O)c12 | 58.2% (active)
Cc1cccc(NC(=S)NC23CN4CN(CN(C4)C2)C3)c1 | 1.34%

Structure (SMILES) | inhibition
Oc1ccc(C2Nc3cccc4cccc(c34)N2)cc1 | 23.4%
O=C(NCCc1ccc(F)cc1)c1ccc(S(=O)(=O)N2CCCCC2)cc1 | 53.6% (active)
O=C(Nc1nc(-c2ccco2)c(-c2ccco2)s1)c1ccco1 | 69.5% (active)
CC(C)(C)NC(=O)CSc1nnc(NC(=O)CCc2ccccc2)s1 | 8.92%
COCCNC(=O)/C(C#N)=C/c1cccc(OCc2ccccc2)c1 | 68.2% (active)
CCOC(=O)C1CSC(CC(=O)Nc2ccc(OCC)cc2)C(=O)N1 (configuration not stated) | 4.52%
Cc1nc2ccccc2nc(=O)c1NNc1ccc([N+](=O)[O-])cc1 | -14.3%
S=C(Nc1ccc(Br)cc1Cl)N1CCC2(CC1)OCCO2 | 20.7%
COC(=O)c1ccc2ccccc2c1OC1OC(CO)C(O)C(O)C1NC(C)=O (configuration not stated) | 2.47%
CC1=NN(C(=O)Cc2ccc(C)cc2)C(O)(c2cccnc2)C1 (configuration not stated) | -31.5%
CCc1nnc(NS(=O)(=O)c2ccc(NC(=O)c3cccc(OC(F)(F)C(F)F)c3)cc2)s1 | -1.08%
O=C(N/N=C\c1cc(Br)c(Br)o1)C1COc2ccccc2O1 (configuration not stated) | 50.2% (active)
CC1CCCCC1NC(=O)C1CCCN1S(=O)(=O)c1cccc2nsnc12 (configuration not stated) | 6.89%
O=C(c1cc(-c2ccc(O)cc2)on1)N1CCCc2ccccc21 | 54.2% (active)
CN1C(=O)/C(=N/OC(=O)c2ccccc2Br)c2ccccc21 | 56.2% (active)
CCCOc1ccc(/C(O)=C2/C(=O)C(=O)N(CCN(C)C)C2c2ccc(OC)c(OC)c2)cc1 (configuration not stated) | 3.19%
Cc1cccc(OCC(=O)Nc2ccc(NC(=O)c3ccco3)c(C)c2)c1 | 22%
CCN1CCc2nc(NC(=O)c3cc(F)c(F)cc3Cl)sc2C1 | 4.64%
O=C(Nc1nnc(CCOCCOCCc2nnc(NC(=O)c3ccco3)s2)s1)c1ccco1 | -4.68%
CCN(C(=O)c1cc([N+](=O)[O-])ccc1NCc1cccnc1)c1ccccc1 | 24.3%
COC(=O)c1cccc(N(C(=O)CNC(=O)c2cccs2)C(C(=O)NCC2CCCO2)c2ccc(OC)c(OC)c2)c1 (configuration not stated) | 0.773%

Structure (SMILES) | inhibition
CN(C)NC(=O)c1csnc1-c1c(Cl)cccc1Cl | -15.4%
O=C(N/N=C/c1cccnc1)c1ccc(NC(=O)c2ccc(F)cc2)cc1 | 4.04%
COc1ccc(-c2n[nH]c(C)c2-c2ccccc2OC)c(O)c1 | 38.9%
CC(=O)Nc1cccc(Nc2nc(-c3cccs3)nc3ccccc23)c1 | 39.4%
O=C(Nc1ccc(Br)cn1)c1ccc([N+](=O)[O-])o1 | 43.4%
CC1CCC2CCCCC2N1C(=O)c1cc([N+](=O)[O-])cc([N+](=O)[O-])c1 (configuration not stated) | 51.9% (active)
c1ccc2c(NCC3CCCO3)nc(-c3ccncc3)nc2c1 (configuration not stated) | 13.1%
COc1cc(NS(=O)(=O)c2ccc(N/C=C(\C=O)c3nc4cc(Cl)ccc4o3)cc2)nc(OC)n1 | 15.4%
O=C1NC(c2ccccc2)Oc2ccccc21 (configuration not stated) | 22.9%
Cc1ccc(S(=O)(=O)N[C@@H](Cc2ccccc2)C(=O)N2CCC(C(=O)N[C@H](C(=O)O)C(C)O)CC2)cc1 (some centres not stated) | 0.987%
O=C(O)C1CCCN(CCC=C(c2ccccc2)c2ccccc2)C1 (configuration not stated) | 4.65%
O=C1Oc2ccccc2C(=O)/C1=C/c1ccccc1O | 61.1% (active)
COc1cccc(CNC(C)C(=O)Nc2ccc(S(=O)(=O)N3CCCC3)cc2)c1 (configuration not stated) | 19.6%
O=C(COc1ccc(Cl)cc1Cl)N/N=C/c1ccccn1 | 39%
O=C(CN1C(=O)C2C3C=CC(C3)C2C1=O)NCC1COc2ccccc2O1 (configuration not stated) | 18.2%
O=C(CNC(=O)c1ccc(Cl)cc1Cl)NCC(=O)Nc1ccccc1N1CCOCC1 | 3.5%
CCOc1ccc(S(=O)(=O)NCCCn2ccnc2)cc1NC(C)=O | -2.51%
COC(=O)c1ccc(-c2c(-c3ccccc3)ncc3cc(OC)c(OC)cc23)cc1 | 18.9%
O=c1oc2ccccc2c(NC2CCCCC2)c1NS(=O)(=O)c1ccc(Cl)cc1 | 25.2%
O=C(c1ccccn1)c1ncc(C(F)(F)F)cc1Cl | 3%
